Sm TGR inh – qHTS Assay for the Inhibitors of Schistosoma Mansoni Peroxiredoxins; Schistosoma mansoni thioredoxin glutathione reductase (TGR), Q962Y6; purified TGR, DTNB reduction, TNB absorbance 405 nm; Potency, µM (highest dose often 114 µM), without a hit: at the highest dose activity change, negative = inhibition, usual class: inhibitors; 360,000 tested, 3% active; AID 485364, 2010; note: nearly all actives have a fitted effect of over 60% in size
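First, TGR (20 nM dispensed) and NADPH were mixed with compound. Second, a 15 min room-temperature incubation followed. Third, further NADPH and then DTNB were added to start the reaction. Finally, TNB absorbance was monitored kinetically.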
AmpC inh detg – qHTS Inhibitors of AmpC Beta-Lactamase (assay with detergent) | Potency, µM (series often up to 114 µM), without a hit: at the highest dose activity change, negative = inhibition, usual class: inhibitors | AmpC hydrolysis of nitrocefin, absorbance 480 nm, 0.01% Triton | P00811 | AID 485294, 2010 | 370,000 tested, 0.041% active;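 note: 0% = no-compound wells and -100% = no-enzyme wells; nearly all actives have a fitted effect of over 25% in size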
Target sequence (P00811 whole entry, looked up): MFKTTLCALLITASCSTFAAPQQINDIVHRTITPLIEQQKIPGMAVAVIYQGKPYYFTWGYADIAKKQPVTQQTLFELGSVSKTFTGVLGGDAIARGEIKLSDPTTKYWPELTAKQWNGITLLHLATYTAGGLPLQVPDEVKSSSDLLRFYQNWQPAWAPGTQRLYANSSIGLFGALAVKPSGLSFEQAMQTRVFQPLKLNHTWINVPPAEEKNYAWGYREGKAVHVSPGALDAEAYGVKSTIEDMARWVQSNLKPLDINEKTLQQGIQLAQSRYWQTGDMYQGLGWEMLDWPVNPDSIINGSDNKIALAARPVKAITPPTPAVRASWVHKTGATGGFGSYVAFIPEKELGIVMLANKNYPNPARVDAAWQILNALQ
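AmpC (5.3 nM in the dispensed reagent) in 20 mM phosphate pH 7.0 with 0.01% (detergent screen) or 0.0001% Triton X-100 was preincubated with compounds for 15 min at room temperature. Nitrocefin was then added from an 800 uM solution, and hydrolysis was followed at 480 nm.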
AmpC no deterg – qHTS Inhibitors of AmpC Beta-Lactamase (assay without detergent); AmpC nitrocefin hydrolysis, absorbance 480 nm, 0.0001% Triton; Potency, µM (series often up to 57.1 µM), inactives show at the top dose activity change, negative = inhibition, actives largely listed as inhibitors; 330,000 tested, 0.52% active;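 note: plate controls were no compound for no effect and no enzyme for full effect; nearly all actives have a fitted effect of over 20% in size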
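AmpC (5.3 nM in the dispensed reagent) in 20 mM phosphate pH 7.0 with 0.01% (detergent screen) or 0.0001% Triton X-100 was preincubated with compounds for 15 min at room temperature. Nitrocefin was then added from an 800 uM solution, and hydrolysis was followed at 480 nm.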
The depositor's hits bear a star. Shown are actives, neighbours in structure and some others; about 3.3% of the full set was active somewhere. Calls come from the whole dose curve; as a rule, active = well fitted curve in the direction sought with a large enough effect; inconclusive = small, poorly fitted or top-dose-only effect, or another doubt; inactive = no such curve, though single readings can be large; an effect the other way counts as inactive or inconclusive. Unless noted, % is set by controls: 0 for no effect and ±100 for the full control effect; potency is the fitted concentration of half-maximal effect.

What do the screens show for `C/C(=N\NC(=O)Cc1ccc(Cl)cc1)c1cccnc1`?
Sm TGR inh: -15.7%; AmpC inh detg: inconclusive; AmpC no deterg: -23.7%

How did C=CCOc1ccc(CN(C)CC(=O)N(CC(C)C)c2c(N)n(CC(C)C)c(=O)[nH]c2=O)cc1 do in these assays?
Sm TGR inh: 6.6%; AmpC inh detg: -1.6%; AmpC no deterg: 6.31µM*

What do the screens show for `Cc1cc(C)cc(NC(=O)CN2CCN(C(=O)c3cccs3)CC2)c1`?
AmpC no deterg: 19.4%

How did CCOC(=O)C(CC(=O)Nc1nc(C(C)=O)c(C)s1)C(C)c1ccccc1 (stereo not given) do in these assays?
Sm TGR inh: 0.0%; AmpC inh detg: 3.9%; AmpC no deterg: 39.5%

How did Cc1nc(N2CCN(C(=O)c3cccs3)CC2)c2c3c(sc2n1)CCCC3 do in these assays?
Sm TGR inh: 8.4%; AmpC inh detg: 35.5µM*; AmpC no deterg: 47.9%

What do the screens show for `CC(=O)NC(CCS(C)(=O)=O)C(=O)Nc1cccc(C(C)=O)c1` (stereo not given)?
Sm TGR inh: 44.7µM*; AmpC inh detg: -1.6%; AmpC no deterg: -20.4%

What do the screens show for `CCSc1nc2c(c(-c3ccc(C)o3)c1C#N)CCCC2`?
Sm TGR inh: -22.8%; AmpC inh detg: -12.1%; AmpC no deterg: -33.5%

How did CC[C@@H]1CC=C[C@H]2[C@H]1C(=O)N(Cc1ccccc1)[C@H]2c1ccoc1 do in these assays?
Sm TGR inh: inconclusive; AmpC inh detg: 3.3%; AmpC no deterg: -7.5%

What do the screens show for `CCOC(=O)C(NC(=O)CC)(Nc1ccccc1)C(F)(F)F` (stereo not given)?
Sm TGR inh: -0.9%; AmpC inh detg: -12.2%; AmpC no deterg: 2.9%

Results for Cc1ccccc1NN1C(=O)C=CC1=O ?
Sm TGR inh: 0.9%; AmpC inh detg: 1.2%; AmpC no deterg: 0.141µM*

How did COc1ccc(C(=O)NCCc2cccc(Cl)c2)cc1OC1CCN(C(C)=O)CC1 do in these assays?
Sm TGR inh: 0.4%; AmpC inh detg: -0.5%; AmpC no deterg: 150.4%

What do the screens show for `Cc1ccc(S(=O)(=O)Nc2ccc(O)c(S(=O)(=O)c3ccc(C)cc3)c2)cc1`?
Sm TGR inh: -16.6%; AmpC inh detg: -8.1%; AmpC no deterg: -59.9%

What do the screens show for `Cc1cc2cc(CNC(=O)CCC(=O)O)ccc2[nH]1`?
Sm TGR inh: 0.0%; AmpC inh detg: inconclusive; AmpC no deterg: -2.8%

How did Cc1ccc(NC(=O)CN2C(=O)S/C(=C/c3ccc(-c4cccc(C(=O)O)c4)o3)C2=O)cc1 do in these assays?
AmpC inh detg: -2.2%; AmpC no deterg: -51.3%

Results for O=C1CC(SCc2nc3ccccc3[nH]2)C(=O)N1c1cccc(F)c1 (stereo not given) ?
Sm TGR inh: inconclusive; AmpC inh detg: -1.6%; AmpC no deterg: -51.9%

How did OCCC1CN(CC#Cc2ccccc2)CCN1Cc1ccccc1F (stereo not given) do in these assays?
Sm TGR inh: 20µM*; AmpC inh detg: -2.0%; AmpC no deterg: 80.8%

How did CC(=O)n1cc([C@H]2C=C(C(=O)N3CCN(Cc4ccccc4)CC3)O[C@@H](OCCCCO)C2)c2ccccc21 do in these assays?
Sm TGR inh: 35.5µM*; AmpC inh detg: 8.4%; AmpC no deterg: 182.6%

What do the screens show for `CC(C)(C)[C@@H]1COC(=O)[C@H](Cc2ccc(F)cc2)C/C=C\C[C@H](CC(=O)N(CCO)Cc2ccccc2)C(=O)N1`?
AmpC no deterg: 222.2%

How did O=C(COC(=O)COc1ccc(Cl)cc1)NC1CC1 do in these assays?
Sm TGR inh: 7.5%; AmpC inh detg: 5.4%; AmpC no deterg: -18.7%

What do the screens show for `CCc1ccc(OCC(=O)Nc2cccc3nsnc23)cc1`?
AmpC inh detg: 0.8%; AmpC no deterg: -17.4%

How did COc1ccc2ccccc2c1CN1CCN(C(=O)c2ccco2)CC1 do in these assays?
Sm TGR inh: -19.8%; AmpC inh detg: -8.4%; AmpC no deterg: 109.9%

How did CC1(C)COC(c2ccc(F)c([N+](=O)[O-])c2)=N1 do in these assays?
Sm TGR inh: 50.1µM*; AmpC inh detg: -14.6%; AmpC no deterg: -29.9%

What do the screens show for `Cc1ccc(C)c(NC(=O)CCNS(=O)(=O)c2ccc3c(c2)CCCC(=O)N3)c1`?
Sm TGR inh: 11.0%; AmpC inh detg: 25.7%

What do the screens show for `CC(C)(C)NC(=O)C(c1ccncc1)N(Cc1ccco1)C(=O)c1ccc(-c2ccccc2)[nH]1` (stereo not given)?
Sm TGR inh: 10µM*; AmpC inh detg: -4.4%; AmpC no deterg: -12.0%
